Where “and” joins values, the source holds several entries; their conditions need not be identical. Equal entries are not always repeated. About 2,000 (36%) of roughly 5,500 compounds were called active. Inconclusive results (about 18%) are left out. No stated cut-off is given here; in the data, active means normalized growth mostly below about 0.91 (no sharp cut-off); inconclusive means no clear call, values can overlap the other calls; inactive means mostly above about 0.92. The list shows a part of the results.
Assay: chemical genetic growth profiling, strain panel (AID 1159580);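 further: tested at 20 µM; growth read once vehicle control cultures reached saturation at 30 °C; 1 = growth at the plate median or of vehicle wells; lower values mean less growth of the strain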
Conditions: S. cerevisiae deletion strains, growth OD

Measured: normalized growth

COc1ccc(/C=C/C(=O)O)cc1OC
inactive: locus YAL013W, strain DEP1, hits give low values 1 | locus YAL021C, strain ccr4, hits give low values 1.04 | locus YAL026C, strain drs2, hits give low values 0.99 | locus YAL030W, strain snc1, hits give low values 0.999 | locus YBL061C, strain skt5, hits give low values 0.987 | locus YBR009C, strain hhf1, hits give low values 1.01 | locus YBR021W, strain FUR4, hits give low values 1.04 | locus YBR023C, strain chs3, hits give low values 1.01 | locus YBR171W, strain sec66, hits give low values 0.965 | locus YBR229C, strain ROT2, hits give low values 1.02 | locus YBR231C, strain swc5, hits give low values 0.981 | locus YBR279W, strain paf1, hits give low values 1 | locus YCL011C, strain gbp2, hits give low values 0.991 | locus YCL016C, strain dcc1, hits give low values 1.04 | locus YCL029C, strain bik1, hits give low values 1.02 | locus YCL061C, strain MRC1, hits give low values 0.995 | locus YCL069W, strain vba3, hits give low values 0.955 | locus YCR088W, strain abp1, hits give low values 0.984 | locus YDL005C, strain med2, hits give low values 0.979 | locus YDL035C, strain GPR1, hits give low values 1.14 | locus YDL040C, strain nat1, hits give low values 0.991 | locus YDL101C, strain DUN1, hits give low values 1 | locus YDL134C, strain PPH21, hits give low values 1.06 | locus YDL185W, strain tfp1, hits give low values 1 | locus YDL192W, strain arf1, hits give low values 1.03 | locus YDR001C, strain nth1, hits give low values 0.981 | locus YDR069C, strain doa4, hits give low values 0.97 | locus YDR101C, strain arx1, hits give low values 1.01 | locus YDR137W, strain rgp1, hits give low values 1.02 | locus YDR159W, strain sac3, hits give low values 0.94 | locus YDR162C, strain NBP2, hits give low values 1.13 | locus YDR195W, strain ref2 0.961 | locus YDR297W, strain sur2, hits give low values 0.984 | locus YDR318W, strain mcm21, hits give low values 1.03 | locus YDR334W, strain swr1, hits give low values 0.975 | locus YDR335W, strain msn5, hits give low values 0.984 | locus YDR388W, hits give low values 1.01 | locus YDR392W, strain spt3, hits give low values 0.943 | locus YDR502C, strain sam2, hits give low values 1.03 | locus YEL003W, strain gim4, hits give low values 0.981 | locus YEL037C, strain rad23, hits give low values 0.981 | locus YEL061C, strain CIN8 (second series), hits give low values 0.976 | locus YEL061C, strain CIN8, hits give low values 1.01 | locus YER015W, strain faa2, hits give low values 1 | locus YER016W, strain bim1, hits give low values 0.991 | locus YER110C, hits give low values 1 | locus YER111C, strain swi4, hits give low values 0.974 | locus YER155C, strain BEM2 (second series), hits give low values 0.958 | locus YER155C, strain BEM2, hits give low values 1.01 | locus YER167W, strain BCK2, hits give low values 1.01 | locus YFR010W, strain ubp6, hits give low values 0.955 | locus YGL078C, strain dbp3, hits give low values 1 | locus YGL086W, strain mad1, hits give low values 1.01 | locus YGL167C, strain pmr1, hits give low values 0.999 | locus YGL173C, strain kem1, hits give low values 0.979 | locus YGL227W, strain vid30, hits give low values 0.984 | locus YGL240W, strain doc1, hits give low values 0.989 | locus YGL253W, strain hxk2, hits give low values 0.942 | locus YGR078C, strain PAC10, hits give low values 1.09 | locus YGR135W, strain pre9, hits give low values 1.04 | locus YGR252W, strain gcn5, hits give low values 1.19 | locus YHR013C, strain ard1, hits give low values 0.993 | locus YHR027C, strain rpn1, hits give low values 0.992 | locus YHR030C, strain SLT2, hits give low values 0.949 | locus YHR079C, strain IRE1 (second series), hits give low values 0.998 | locus YHR079C, strain IRE1, hits give low values 0.958 | locus YHR094C, strain hxt1, hits give low values 0.996 | locus YHR129C, strain ARP1, hits give low values 1.02 | locus YHR142W, strain chs7, hits give low values 0.993 | locus YHR200W, strain rpn10, hits give low values 0.999 | locus YIL066C, strain RNR3, hits give low values 1.01 | locus YIL125W, strain kgd1, hits give low values 1.02 | locus YIR030C, strain dcg1, hits give low values 0.998 | locus YJL092W, strain hpr5, hits give low values 0.974 | locus YJL095W, strain BCK1 (second series), hits give low values 0.981 | locus YJL095W, strain BCK1, hits give low values 0.972 and 1.18 | locus YJL115W, strain asf1, hits give low values 0.998 | locus YJL129C, strain trk1, hits give low values 0.968 | locus YJL134W, strain LCB3, hits give low values 1.01 | locus YJL154C, strain vps35, hits give low values 0.976 | locus YJL164C, strain tpk1, hits give low values 1.03 | locus YJL166W, strain qcr8, hits give low values 0.999 | locus YJL168C, strain set2, hits give low values 1.01 | locus YJL187C, strain SWE1 (second series), hits give low values 1.03 | locus YJL187C, strain SWE1, hits give low values 1.01 | locus YJR043C, strain POL32, hits give low values 1.06 | locus YJR066W, strain TOR1, hits give low values 0.907 | locus YKL009W, strain mrt4, hits give low values 0.971 | locus YKL068W, hits give low values 0.988 | locus YKL085W, strain MDH1 (second series), hits give low values 1 | locus YKL085W, strain MDH1, hits give low values 1 | locus YKL160W, strain elf1, hits give low values 1.04 | locus YKR001C, strain vps1, hits give low values 1.08 | locus YKR026C, strain gcn3, hits give low values 0.963 | locus YKR091W, strain srl3, hits give low values 1.01 | locus YLL001W, strain dnm1, hits give low values 0.976 | locus YLL026W, hits give low values 0.997 | locus YLL041C, strain sdh2, hits give low values 0.992 | locus YLR027C, strain aat2, hits give low values 1 | locus YLR058C, strain SHM2, hits give low values 1.01 | locus YLR102C, strain apc9, hits give low values 0.996 | locus YLR113W, strain HOG1, hits give low values 0.968 | locus YLR221C, strain rsa3, hits give low values 0.95 | locus YLR258W, strain gsy2, hits give low values 1.02 | locus YLR262C, strain YPT6 (second series), hits give low values 0.995 | locus YLR268W, strain sec22, hits give low values 1.05 | locus YLR320W, strain mms22, hits give low values 0.99 | locus YLR342W, strain FKS1 (second series), hits give low values 1.01 | locus YLR342W, strain FKS1, hits give low values 1.01 | locus YLR357W, strain rsc2, hits give low values 0.988 | locus YLR370C, strain arc18, hits give low values 0.971 | locus YLR371W, strain rom2, hits give low values 1.02 | locus YLR384C, strain iki3, hits give low values 0.998 | locus YML016C, strain PPZ1, hits give low values 1 | locus YML032C, strain rad52, hits give low values 1.02 | locus YML120C, strain ndi1, hits give low values 1.01 | locus YML124C, strain tub3, hits give low values 0.994 | locus YMR058W, strain fet3, hits give low values 0.991 | locus YMR078C, strain ctf18, hits give low values 1.01 | locus YMR125W, strain sto1, hits give low values 0.974 | locus YMR129W, hits give low values 1 | locus YMR205C, strain PFK2, hits give low values 1.05 | locus YMR223W, strain ubp8, hits give low values 1.03 | locus YMR231W, strain pep5, hits give low values 0.965 | locus YNL067W, strain RPL9B, hits give low values 1 | locus YNL071W, strain lat1, hits give low values 0.998 | locus YNL128W, strain TEP1, hits give low values 1.02 | locus YNL183C, strain NPR1, hits give low values 0.904 | locus YNL209W, strain ssb2, hits give low values 1.01 | locus YNL233W, strain BNI4, hits give low values 1.12 | locus YNL248C, strain rpa49, hits give low values 0.958 | locus YNL250W, strain rad50, hits give low values 1.03 | locus YNL271C, strain bni1, hits give low values 1.02 | locus YNL298W, strain CLA4, hits give low values 1.05 | locus YNL307C, strain MCK1, hits give low values 1.01 | locus YNL322C, strain KRE1 (second series), hits give low values 0.981 | locus YNL322C, strain KRE1, hits give low values 1.01 | locus YNR049C, strain mso1, hits give low values 0.99 | locus YNR052C, strain pop2, hits give low values 1.02 | locus YOL012C, strain htz1 1.37 | locus YOL147C, strain pex11, hits give low values 1.01 | locus YOR001W, strain rrp6, hits give low values 0.926 | locus YOR061W, strain CKA2, hits give low values 0.995 | locus YOR069W, strain VPS5, hits give low values 1.01 | locus YOR070C, strain gyp1, hits give low values 0.999 | locus YOR080W, strain dia2, hits give low values 0.978 | locus YOR083W, strain WHI5, hits give low values 1.04 | locus YOR106W, strain vam3, hits give low values 1.02 | locus YOR136W, strain idh2, hits give low values 1.01 | locus YOR144C, strain elg1, hits give low values 1 | locus YOR184W, strain ser1, hits give low values 1.08 | locus YOR231W, strain MKK1, hits give low values 0.944 | locus YOR265W, strain rbl2, hits give low values 0.991 | locus YOR270C, strain vph1, hits give low values 0.977 | locus YOR290C, strain snf2, hits give low values 1.04 | locus YOR316C, strain cot1, hits give low values 1.01 | locus YPL051W, strain arl3, hits give low values 0.98 | locus YPL078C, strain atp4, hits give low values 1.03 | locus YPL106C, strain sse1, hits give low values 1.04 | locus YPL240C, strain hsp82, hits give low values 0.986 | locus YPL256C, strain CLN2, hits give low values 0.968 | locus YPR119W, strain clb2, hits give low values 1.01 | locus YPR141C, strain kar3, hits give low values 1 | locus YPR163C, strain tif3, hits give low values 1.02 | locus YPR167C, strain met16, hits give low values 1.03 | strain wtn01, hits give low values 1.02
active: locus YDL074C, strain BRE1, hits give low values 1.4 [resistant] | locus YGL248W, strain PDE1, hits give low values 1.12 [resistant] | locus YIL073C, strain SPO22, hits give low values 1.55 [resistant] | locus YLR039C, strain RIC1, hits give low values 1.42 [resistant] | locus YMR307W, strain GAS1, hits give low values 1.53 [resistant] | locus YOL006C, strain TOP1, hits give low values 1.83 [resistant]

Reference: PubChem BioAssay AID1159580 (chemical genetic matrix, 2015)
